Bioassay records (PubChem)
The list is not random: actives were taken first. Their share in the collection is about 4.7%.
PfHsp90 yeast 2 = growth inhibition of yeast expressing Plasmodium Hsp90; 310,000 compounds, 0.32% hits; inhibition, % at 9.4 µM; S. cerevisiae expressing PfHsp90, BacTiter-Glo ATP, 48 h; yeast lacking PDR1 and PDR3 efflux regulators;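 active = every replicate shows inhibition above about 80%, whatever the replicate mean, limit read from the data; inconclusive = mean inhibition reaches the set limit but some replicate falls short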;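 also: 0% = DMSO neutral controls and 100% = 20 µM radicicol positive controls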
TIM10 inh = growth inhibitors of TIM10 yeast strain; S. cerevisiae TIM10 strain growth, BacTiter-Glo luminescence, 24 h; inhibition, % at 10 µM; 330,000 compounds, 1.4% hits; AID 463195;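 active = inhibition of 40% or more at the single tested concentration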;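 also: wild-type TIM10 isogenic control strain grown at permissive 25 °C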
EBI2 antag = blocks human EBI2 receptor beta-arrestin signaling | P32249 | 360,000 compounds, 0.81% hits | EBI2 beta-arrestin recruitment, luminescence, 7a,25-OHC stimulated | inhibition, % at 5 µM; in the data active = inhibition above about 38%;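 also: enzyme fragment complementation signal reports receptor beta-arrestin coupling in cells; 0% = agonist plus DMSO wells and 100% = wells without agonist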
Target sequence (P32249 whole entry, looked up, the tested form may be a part): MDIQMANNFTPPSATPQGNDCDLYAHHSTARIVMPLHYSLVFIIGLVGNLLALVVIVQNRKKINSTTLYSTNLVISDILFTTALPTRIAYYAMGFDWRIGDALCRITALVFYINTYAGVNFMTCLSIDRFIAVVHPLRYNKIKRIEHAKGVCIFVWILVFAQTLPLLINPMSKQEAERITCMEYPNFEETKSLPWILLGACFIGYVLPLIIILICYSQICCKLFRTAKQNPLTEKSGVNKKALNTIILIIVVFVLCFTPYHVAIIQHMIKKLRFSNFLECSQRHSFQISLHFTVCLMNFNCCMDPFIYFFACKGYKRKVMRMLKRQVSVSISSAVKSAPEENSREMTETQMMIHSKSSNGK
tim23-1 inh = tim23-1 yeast growth inhibition; AID 463212; S. cerevisiae tim23-1 growth, BacTiter-Glo luminescence, 24 h; inhibition, % at 20 µM; 330,000 compounds, 1.3% hits;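 active = growth inhibition of the mutant yeast at or above 50%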;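 also: temperature-sensitive mutant grown at 25 °C; plate controls were DMSO-treated mutant yeast for no effect and medium wells lacking yeast for full effect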
SKKanGAS inh = inhibitors of SKKanGAS S. pyogenes growth in kanamycin (SK-promoter or general growth effect). 300,000 compounds, 1.3% hits. inhibition, % at 7.5 µM. AID 1662. BacTiter-Glo, 6 h;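 active = mean replicate score, as percent of positive control median, at least 50; inconclusive = mean below 50 but one replicate at or above 50; inactive = mean and every replicate below 50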;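 also: strain carries kanamycin resistance gene driven by streptokinase promoter and grows in 40 µg/ml kanamycin; loss of luminescence reflects streptokinase promoter inhibition or plain growth inhibition; 0% = median of DMSO wells and 100% = positive control at its reference dose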
tim10-1 inh = growth inhibitors of tim10-1 mutant yeast. S. cerevisiae tim10-1 ts strain growth, BacTiter-Glo, 24 h. inhibition, % at 20 µM. 330,000 compounds, 2.2% hits. AID 463190;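 active = inhibition of at least 40%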;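 also: mutant grown at 25 °C; 0% = DMSO wells with yeast and 100% = wells holding no yeast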
TIM10 conf = confirmation of TIM10 yeast growth inhibitors; 4,600 compounds, 63% hits; shares compounds with TIM10 inh; S. cerevisiae tim10 strain growth, BacTiter-Glo luminescence, 24 h; inhibition, % at 10 µM;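 active = inhibition of yeast growth at or above a set limit in either of two replicates at 10 µM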;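 also: this counterscreen used the strain with wild-type TIM10; 0% = yeast with DMSO and 100% = medium wells lacking yeast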
* marks the source's active call; other numbers are inactive results; ? = inconclusive; . = not tested or not shown.

SMILES	PfHsp90 yeast 2	TIM10 inh	EBI2 antag	tim23-1 inh	SKKanGAS inh	tim10-1 inh	TIM10 conf
Cc1ccccc1C(=O)Nc1scc(-c2ccc(Br)cc2)c1C(=O)O	12	53*	3	47	86*	22	42*
COc1ccc(Cc2nc(C(=O)Nc3ccc(Cl)cc3)cs2)cc1	17	47*	2	24	9	27	37*
Cc1nn(Cc2ccc([N+](=O)[O-])cc2)c(=O)n1-c1ccccc1Cl	6	-9	-6	6	5	16	.
CCN(CC)CCCNC(=O)CCc1c(C)n(CC)c2cc(-c3ccccc3OC)nn2c1=O	-21	3	-4	-5	7	-3	.
CCN1C(=O)N/C(=C/c2cc(C)n(Cc3ccccc3)c2C)C1=O	-6	95*	-1	-3	14	17	-10
CCOc1ccc(NS(=O)(=O)c2ccc(C(=O)NCC(c3ccco3)N3CCCCC3)cc2)cc1 (configuration not stated)	.	.	0	.	.	.	.
CCCOc1ccc(/C=c2\sc3nc(-c4ccco4)nn3c2=O)cc1OCC	-6	1	7	-2	-1	0	.
CN1c2ccccc2-c2nc3ccccc3n2C1c1ccccn1 (configuration not stated)	4	43*	-1	-2	3	24	10
Cc1ccc(NS(=O)(=O)c2cc(Br)cnc2N)c(Cl)c1	-33	7	-11	38	-4	36	.
CC(C)CCOP(=O)(c1ccc(N(C)C)cc1)C(O)c1ccc(C(C)C)cc1 (configuration not stated)	-45	40	15	24	0	30	36*
Cc1cccc(OCCOC(=O)C2CCN(S(=O)(=O)c3ccc(C)c(C)c3)CC2)c1	-16	14	22	17	-4	17	.
Cn1cnc2cc(NCc3cccs3)ccc21	.	-10	-13	20	13	6	.
COc1ccc2cc3cc(C(=O)N4CCN(C5CCCCC5)CC4)oc3nc2c1	15	64*	-1	28	-15	23	46*
Nc1nnc(SCCCC(=O)c2ccc(Br)cc2)s1	10	40*	-8	6	-2	11	-2
CCN(CC)S(=O)(=O)c1ccc(C(=O)NCc2n[nH]c(=S)n2-c2ccc(Cl)c(Cl)c2)cc1	-18	3	5	15	-5	37	.
O=C(N/N=C/c1ccc(-c2cccc(C(F)(F)F)c2)o1)c1cccc(F)c1	15	45*	22	27	-1	5	39*
CC1CCN(c2ccccc2NC(=S)NC(=O)c2ccco2)CC1	-3	43*	20	34	18	34	40*
CSc1ccccc1C(=O)N1CCN(c2ccc(F)cc2)CC1	.	-9	2	29	-14	10	.
CCN(CC)c1ccc(/C=N/NC(=O)c2cccc(S(=O)(=O)N3CCOCC3)c2)c(O)c1	-12	7	5	-11	12	23	.
CC(=O)Nc1cc(C(=O)N2CCc3ccccc3C2)ccc1Sc1ccc(Cl)cc1	4	42*	-13	43	16	35	-9
CC1(NC(=O)/C=C/c2nc3ccccc3s2)CCS(=O)(=O)C1 (configuration not stated)	-8	-3	11	-15	.	0	.
CCCCNC(=S)N(Cc1c(C)noc1C)c1ccccc1	3	25	2	22	5	20	.
CCOC(=O)NC(O)C(=O)c1cccs1 (configuration not stated)	-8	7	-8	7	-3	5	.
O=S1(=O)CCN2N=C(C3CC3)SC2=N1	-17	-3	-2	1	-2	-9	.
O=C(CNc1ccc(F)cc1)N/N=C/c1c(O)ccc2ccccc12	-3	44*	5	39	96*	-8	42*
SMILES	PfHsp90 yeast 2	TIM10 inh	EBI2 antag	tim23-1 inh	SKKanGAS inh	tim10-1 inh	TIM10 conf
Cc1cc(C)nc(N/N=C/c2ccc(Cl)cc2)n1	-22	11	-4	-19	-2	-5	.
COc1ccc(S(=O)(=O)n2nc(OC(=O)c3ccccc3)cc2N)cc1	-17	49*	-4	47	1	37	29
Cc1ccsc1C(=O)N1CCC1(C)C(=O)NS(=O)(=O)c1ccc(C#N)cc1 (configuration not stated)	.	.	3	.	.	.	.
Cc1ccc(NC(=O)CC2OC(=O)c3ccccc32)cc1S(=O)(=O)N1CCCCCC1 (configuration not stated)	5	6	1	15	.	13	.
CC(=O)c1ccc(OC(=O)CCNC(=O)c2ccccc2)cc1	-44	8	2	21	.	2	.
CCC1CCCCN1C(=O)Cn1c(=O)n(CCCC(=O)NCc2ccco2)c(=O)c2sccc21 (configuration not stated)	-1	13	-12	9	-3	-7	.
CCC(C)(C)n1nnnc1C(c1ccc2ncccc2c1)N1CCCCCC1 (configuration not stated)	-18	43*	-10	42	3	35	-22
Cc1ccc(CN2C(=O)C(C)(C)Oc3ccc(C(=O)N4CCCCC4)cc32)cc1	34	45*	-1	9	4	23	4
O=C(c1cc(-c2ccc3c(c2)OCO3)on1)N1CCOCC1	3	1	1	11	2	13	.
COc1cc(/C=C2\N=C(c3c(-c4ccccc4)noc3C)OC2=O)ccc1OC(C)=O	-23	39	6	29	11	35	.
Cc1ccc(S(=O)(=O)n2nc(OC(=O)c3ccccc3F)cc2N)cc1	-19	46*	-16	43	10	14	48*
Fc1cccc(/C=N/n2c(C3CCCCC3)n[nH]c2=S)c1	-21	44*	8	26	5	26	37*
COc1ccc(-c2nn(C)c3sc(C(=O)NCc4ccco4)cc23)cc1OC	-21	-31	2	-20	5	-21	.
Cc1ccc(C)c(NC(=O)c2ccccc2C(=O)c2ccccc2)c1	.	41*	5	34	8	23	29
CCOc1ccc(S(=O)(=O)Nc2cccc(Cl)c2)cc1	-1	49*	-9	48	-3	29	43*
COc1ccc2cc3cc(C(=O)NCCCN4CCC(C)CC4)oc3nc2c1	-22	77*	1	31	-5	18	68*
COc1cc(C(=O)NNC(=O)CCOc2ccccc2C)cc(OC)c1OC	-1	-13	6	12	.	1	.
